From PubChem BioAssay (EPA / NIEHS) come the findings set out here.

Each structure is given as a SMILES string. Active and inactive are the calls of the source. The calls were made as follows: active = hit-call score of the fitted dose curve at least 0.9, where 1 is the maximum; inactive = score below 0.9.

Chain of Cytochrome P450 3A7 (Homo sapiens) (P24462 whole entry, looked up): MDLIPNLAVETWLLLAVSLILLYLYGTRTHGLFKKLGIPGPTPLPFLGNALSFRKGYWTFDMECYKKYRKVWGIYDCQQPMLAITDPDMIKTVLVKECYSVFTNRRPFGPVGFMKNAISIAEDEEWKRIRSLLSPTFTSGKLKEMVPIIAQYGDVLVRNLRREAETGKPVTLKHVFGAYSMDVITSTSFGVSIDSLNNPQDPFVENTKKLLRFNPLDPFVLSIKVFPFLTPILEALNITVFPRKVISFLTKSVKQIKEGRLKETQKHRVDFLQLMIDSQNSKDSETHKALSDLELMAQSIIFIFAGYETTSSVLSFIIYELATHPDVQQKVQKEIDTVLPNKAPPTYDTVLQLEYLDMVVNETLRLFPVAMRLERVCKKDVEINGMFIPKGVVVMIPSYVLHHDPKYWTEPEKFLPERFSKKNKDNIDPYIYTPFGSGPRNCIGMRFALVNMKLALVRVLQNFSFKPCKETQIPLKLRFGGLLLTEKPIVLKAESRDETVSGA

Read-out in the first experiment: Ezrin (EZR), EZR (gene 7430)
In words: LTEA_HepaRG_EZR: Life Technologies and Expression Analysis (LTEA) Assay for Ezrin (EZR) using HepaRG (AID 2283491). Conditions: mRNA level, 48 h; actives raise or lower the signal. Summed up: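 Read-out is EZR transcript level by qRT-PCR, normalized to three housekeeping genes and fitted bidirectionally against the DMSO control. Human HepaRG cells received test chemicals for 48 h at eight half-log concentrations up to 100 uM in 0.5% DMSO.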
As to `CC(C)(C)c1cc(C(C)(C)C)c(O)c(C(C)(C)C)c1`, the call was inactive.
Turning to `Cc1cc(C)c(O)c(C)c1`, the call was inactive.
Turning to `CCCCC(CC)COC(=O)CCCCC(=O)OCc1ccccc1` (configuration not stated), the outcome was inactive.
Still for that read-out and setting: next, `c1ccc2c(c1)ccc1ccccc12`: “inactive”; `CCCCCCCCOC(=O)CCCCCCCCC(=O)OCCCCCCCC`: “inactive”; `CC(C)(C)c1ccc(O)c(C(C)(C)C)c1`: “inactive”.
`O=C(OCCOCCOC(=O)c1ccccc1)c1ccccc1`: the result was inactive.
On the same count and under the same terms, as for `CCCOc1sc(C(=O)N2CCC(c3cc(CN)ccc3F)CC2)c(C)c1Br`, the entry is “inactive”.
Turning to `CCc1nn(C2CCCCC2)c2cc(C3(C#N)CCC(C(=O)O)CC3)ccc12` (configuration not stated), the AC50 – broadly, the concentration giving half of the maximal activity seen – is 0.313 µM (active).
In the case of `COCC(C)OCC(C)O` (configuration not stated), the molecule was classed as inactive.
As to `CC(C)(C)CC(C)(C)c1ccc(O)c(-n2nc3ccccc3n2)c1`, the molecule was called inactive.
As to `CC(O)CO` (configuration not stated), the call was inactive.
Still for that read-out and setting: as for `COc1ccc([N+](=O)[O-])cc1N`, the entry is “inactive”; as for `CCCCCCCCCCCCN1CCCC1=O`, “inactive”; as for `OCCC(F)(F)C(F)(F)C(F)(F)C(F)(F)C(F)(F)C(F)(F)F`, “inactive”.
Same read-out and setting: as for `CCCCCCCCCCCCc1ccccc1S(=O)(=O)O`, the entry is “inactive”; as for `OCCC(F)(F)C(F)(F)C(F)(F)C(F)(F)C(F)(F)C(F)(F)C(F)(F)C(F)(F)F`, “inactive”; as for `CCCCOCCO`, “inactive”.
On the same count and under the same terms, as for `CCCCCCCCCCCCCCCS(=O)(=O)Oc1ccccc1`, the entry is “inactive”; as for `CC(C)(C)c1cccc(C(C)(C)C)c1O`, “inactive”; as for `CCC(=C(c1ccc(O)cc1)c1ccc(OCCN(C)C)cc1)c1ccccc1`, “inactive”.
As for `CC(C)CCCCCCOC(=O)CCCCC(=O)OCCCCCCC(C)C`, the result was inactive.
Regarding `CN1CCN(c2ccccc2/C=C2\SCCN(c3ccc(Cl)c(Cl)c3)C2=O)CC1`, the AC50 was 50 µM (active).
Regarding `O=C(O)Cc1cc(I)c(Oc2cc(I)c(O)c(I)c2)c(I)c1`, the molecule was classed as inactive.
Still for that read-out and setting: as for `CC(=O)CC(C)(C)O`, the entry is “inactive”.
On to `CCN(CC)CCNc1ccc(CNC=O)c2sc3ccc(OC)cc3c(=O)c12`, for which the AC50 is 76.2 µM (active).
As for `OC1CCC(C2CCCCC2)CC1` (configuration not stated), the molecule was classed as inactive.
For the molecule `O=c1c(-c2ccc(O)cc2)coc2cc(O)ccc12`, the molecule was called inactive.
On to `CN(C)C=O`, for which the result was inactive.
The same measure, in the same setting: next, `NC(=O)N(O)[C@@H]1C=C[C@H](Oc2cccc(Oc3ccc(F)cc3)c2)C1`: “inactive”; `CC[C@H](C)[C@@H](C(=O)O)n1sc2ccccc2c1=O`: “inactive”.

Read-out in another experiment: Cytochrome P450 3A7 (Homo sapiens) (UniProt P24462)
In words: LTEA_HepaRG_CYP3A7: Life Technologies and Expression Analysis (LTEA) Assay for CYP3A7 using HepaRG (AID 2283492). Conditions: mRNA level, 48 h; actives raise or lower the signal. The procedure, abridged:
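CYP3A7 transcript measured by qRT-PCR (ACTB, GAPDH, POLR2A normalization) after 48 h chemical exposure of HepaRG cells in duplicate. Eight half-log concentrations, maximum 100 uM, 0.5% DMSO vehicle; bidirectional curve fitting against DMSO baseline.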
`CC(C)(C)c1cc(C(C)(C)C)c(O)c(C(C)(C)C)c1`: the AC50 was 10.9 µM (active).
On the same count and under the same terms, next, `Cc1cc(C)c(O)c(C)c1`: 7.49 µM (active).
Turning to `CCCCC(CC)COC(=O)CCCCC(=O)OCc1ccccc1` (configuration not stated), the molecule was classed as inactive.
With `c1ccc2c(c1)ccc1ccccc12`, the AC50 was 5.99 µM (active).
For the molecule `CCCCCCCCOC(=O)CCCCCCCCC(=O)OCCCCCCCC`, the call was inactive.
Same read-out and setting: next, `CC(C)(C)c1ccc(O)c(C(C)(C)C)c1`: “inactive”; `O=C(OCCOCCOC(=O)c1ccccc1)c1ccccc1`: “inactive”.
With `CCCOc1sc(C(=O)N2CCC(c3cc(CN)ccc3F)CC2)c(C)c1Br`, the outcome was inactive.
With `CCc1nn(C2CCCCC2)c2cc(C3(C#N)CCC(C(=O)O)CC3)ccc12` (configuration not stated), the AC50 was 87.8 µM (active).
In the case of `COCC(C)OCC(C)O` (configuration not stated), the call was inactive.
In the case of `CC(C)(C)CC(C)(C)c1ccc(O)c(-n2nc3ccccc3n2)c1`, the outcome was inactive.
Same read-out and setting: as for `CC(O)CO` (configuration not stated), the entry is “inactive”; as for `COc1ccc([N+](=O)[O-])cc1N`, “inactive”.
As for `CCCCCCCCCCCCN1CCCC1=O`, the outcome was inactive.
For the molecule `OCCC(F)(F)C(F)(F)C(F)(F)C(F)(F)C(F)(F)C(F)(F)F`, the result was inactive.
Turning to `CCCCCCCCCCCCc1ccccc1S(=O)(=O)O`, the AC50 was 88 µM (active).
With `OCCC(F)(F)C(F)(F)C(F)(F)C(F)(F)C(F)(F)C(F)(F)C(F)(F)C(F)(F)F`, the molecule was classed as inactive.
On the same count and under the same terms, next, `CCCCOCCO`: “inactive”.
Regarding `CCCCCCCCCCCCCCCS(=O)(=O)Oc1ccccc1`, the concentration at half-maximal activity (AC50) was 8.39 µM (active).
On to `CC(C)(C)c1cccc(C(C)(C)C)c1O`, for which the molecule was classed as inactive.
Consider `CCC(=C(c1ccc(O)cc1)c1ccc(OCCN(C)C)cc1)c1ccccc1`, for which the AC50 was 3.5 µM (active).
As for `CC(C)CCCCCCOC(=O)CCCCC(=O)OCCCCCCC(C)C`, the molecule was classed as inactive.
On to `CN1CCN(c2ccccc2/C=C2\SCCN(c3ccc(Cl)c(Cl)c3)C2=O)CC1`, for which the call was inactive.
Regarding `O=C(O)Cc1cc(I)c(Oc2cc(I)c(O)c(I)c2)c(I)c1`, the AC50 is 45.4 µM (active).
In the case of `CC(=O)CC(C)(C)O`, the outcome was inactive.
For the molecule `CCN(CC)CCNc1ccc(CNC=O)c2sc3ccc(OC)cc3c(=O)c12`, the AC50 is 3.36 µM (active).
As for `OC1CCC(C2CCCCC2)CC1` (configuration not stated), the molecule was called inactive.
Turning to `O=c1c(-c2ccc(O)cc2)coc2cc(O)ccc12`, the molecule was classed as inactive.
For the molecule `CN(C)C=O`, the molecule was called inactive.
As for `NC(=O)N(O)[C@@H]1C=C[C@H](Oc2cccc(Oc3ccc(F)cc3)c2)C1`, the AC50 was 33.7 µM (active).
Consider `CC[C@H](C)[C@@H](C(=O)O)n1sc2ccccc2c1=O`, for which the result was inactive.

Read-out in another experiment: CYP3A5 (gene 1577)
Nature of the experiment: LTEA_HepaRG_CYP3A5: Life Technologies and Expression Analysis (LTEA) Assay for CYP3A5 using HepaRG (AID 2283493). Conditions: mRNA level, 48 h; actives raise or lower the signal. The procedure, abridged:
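mRNA induction or loss of CYP3A5 assessed in HepaRG after 48 h dosing, 100 uM top concentration, duplicate wells; TaqMan qRT-PCR with ACTB, GAPDH, POLR2A normalization; 0.5% DMSO as negative control.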
Take `Cc1cc(C)c(O)c(C)c1`: the call was inactive.
Take `CCCCC(CC)COC(=O)CCCCC(=O)OCc1ccccc1` (configuration not stated): the outcome was inactive.
Turning to `CCCCCCCCOC(=O)CCCCCCCCC(=O)OCCCCCCCC`, the call was inactive.
Still for that read-out and setting: as for `CC(C)(C)c1ccc(O)c(C(C)(C)C)c1`, the entry is “inactive”.
Same read-out and setting: next, `O=C(OCCOCCOC(=O)c1ccccc1)c1ccccc1`: “inactive”; `CCc1nn(C2CCCCC2)c2cc(C3(C#N)CCC(C(=O)O)CC3)ccc12` (configuration not stated): “inactive”; `COCC(C)OCC(C)O` (configuration not stated): “inactive”.
With `CC(O)CO` (configuration not stated), the molecule was called inactive.
On the same count and under the same terms, as for `OCCC(F)(F)C(F)(F)C(F)(F)C(F)(F)C(F)(F)C(F)(F)F`, the entry is “inactive”.
The same measure, in the same setting: as for `OCCC(F)(F)C(F)(F)C(F)(F)C(F)(F)C(F)(F)C(F)(F)C(F)(F)C(F)(F)F`, the entry is “inactive”; as for `CCCCOCCO`, “inactive”; as for `CC(C)(C)c1cccc(C(C)(C)C)c1O`, “inactive”.
On to `CCC(=C(c1ccc(O)cc1)c1ccc(OCCN(C)C)cc1)c1ccccc1`, for which the AC50 was 92.9 µM (active).
For `CC(C)CCCCCCOC(=O)CCCCC(=O)OCCCCCCC(C)C`, the result was inactive.
For the molecule `CN1CCN(c2ccccc2/C=C2\SCCN(c3ccc(Cl)c(Cl)c3)C2=O)CC1`, the call was inactive.
`O=C(O)Cc1cc(I)c(Oc2cc(I)c(O)c(I)c2)c(I)c1`: the AC50 was 26.7 µM (active).
Regarding `CC(=O)CC(C)(C)O`, the molecule was called inactive.
On to `CCN(CC)CCNc1ccc(CNC=O)c2sc3ccc(OC)cc3c(=O)c12`, for which the AC50 is 50 µM (active).
With `O=c1c(-c2ccc(O)cc2)coc2cc(O)ccc12`, the molecule was classed as inactive.
On to `NC(=O)N(O)[C@@H]1C=C[C@H](Oc2cccc(Oc3ccc(F)cc3)c2)C1`, for which the call was inactive.
